# Laboratory results as given in PubChem BioAssay (NCI).
# The panel holds about 83,000 compounds, 20% with a hit somewhere; the sample as a whole holds those more often.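 Interpretation: 100, growth as untreated; towards 0, rising growth inhibition; 0, no net growth; 0 to -100, cell death. Compounds scoring below 10 were considered active.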 The source made the active and inactive calls.
# System: BT-549 breast
# Assay: NCI-60 one-dose screen, 48 h (100 = growth as untreated, 0 = no growth, -100 = all killed)
# Settings: 10 µM unless noted
row,Structure (SMILES),growth
1,Cc1cccc2c3c(sc12)C(c1ccc(F)cc1)C(C#N)=C(N)O3 (stereo unspecified),-0.876% (active)
2,CCc1cccc2c3c(sc12)C(c1ccc(Cl)cc1)C(C#N)=C(N)O3 (stereo unspecified),50.8% (inactive)
3,CCOC(=O)c1sc2ncc(-c3ccc(OC)cc3)n2c1C,102% (inactive)
4,Cc1c(C(=O)NCCCc2ccccc2)sc2ncc(-c3ccc(Br)cc3)n12,110% (inactive)
5,COc1ccc(NC2=C(Br)C(=O)C(C)=C(C)C2=O)cc1,101% (inactive)
6,O=S(=O)(Nc1ccc(-c2nc(-c3cccc(OCCN4CCOCC4)c3)c(-c3ccnc(Br)c3)[nH]2)cc1)c1ccccc1,54.3% (inactive)
7,Cc1ccc2c(n1)C(=O)C(Cl)=C(Nc1ccccc1C(C)C)C2=O,74.9% (inactive)
8,COc1cccc(-c2nc(-c3ccc(NC(=O)C(C)C)cc3)[nH]c2-c2ccnc(Br)c2)c1,56.9% (inactive)
9,COc1ccc(-c2cc(-c3ccc(Cl)cc3)c(C#N)c(=O)n2CCCCCC(=O)Nc2ccccc2N)cc1,58.4% (inactive)
10,CCOC(=O)Nc1ccc(-c2nc(-c3cccc(OC)c3)c(-c3ccnc(Br)c3)[nH]2)cc1,56.1% (inactive)
11,CCn1cnc2c1c(=O)[nH]c(=O)n2CC1CCC(CNS(=O)(=O)c2ccc(OC3CCOCC3)c(F)c2)CC1 (stereo unspecified),72.7% (inactive)
12,Cc1ccc(NC2=C(Cl)C(=O)c3nc(C)ccc3C2=O)cc1,44.9% (inactive)
13,CCc1cccc2c3c(sc12)C(c1ccc(F)cc1)C(C#N)=C(N)O3 (stereo unspecified),19.7% (inactive)
14,CCc1cccc2c1S/C(=C/c1ccc(OC)cc1)C2=O,55.5% (inactive)
15,CCOC(=O)Nc1ccc(-c2nc(-c3cccc(OCCN4CCOCC4)c3)c(-c3ccnc(Br)c3)[nH]2)cc1,56.4% (inactive)
16,COc1cccc(-c2nc(-c3ccc(NC(=O)c4ccccc4)cc3)[nH]c2-c2ccnc(Br)c2)c1,47.1% (inactive)
17,O=C(CCN1C(=O)/C(=C/c2ccc(O)cc2)SC1=S)Nc1ccccc1,93.1% (inactive)
18,CC1=C(C)C(=O)C(Nc2cccc(C(=O)OC(C)(C)C)c2)=C(Br)C1=O,92.9% (inactive)
19,Cc1ccc(C(CC(=O)O)c2c(C)[nH][nH]c2=O)cc1 (stereo unspecified),103% (inactive)

row,Structure (SMILES),growth
1,CCCCn1c(-c2ccc(-c3nc(-c4ccc(Cl)cc4)no3)cc2)nc(-c2ccccc2)c1-c1ccccc1,101% (inactive)
2,CCCCCCn1c(-c2ccc(C(=O)O/N=C(\N)c3ccc(OC)cc3)cc2)nc(-c2ccccc2)c1-c1ccccc1,-2.06% (active)
3,Cc1cccc(NC2=C(Cl)C(=O)c3nc(C)ccc3C2=O)c1,3.34% (active)
4,O=C(CCN1C(=O)/C(=C/c2ccc(O)cc2)SC1=S)Nc1ccc(Cl)cc1,99.8% (inactive)
5,COC(=O)Nc1ccc(-c2nc(-c3cccc(OC)c3)c(-c3ccnc(Br)c3)[nH]2)cc1,72.7% (inactive)
6,O=C1/C(=C/c2ccccc2[N+](=O)[O-])Oc2ccc(O)c(O)c21,52.9% (inactive)
7,Cc1cccc2c3c(sc12)C(c1ccc(Cl)cc1)C(C#N)=C(N)O3 (stereo unspecified),17.9% (inactive)
8,Cc1ccc(-c2cnc3sc(C(=O)NCCc4ccccc4)c(C)n23)cc1,79.5% (inactive)
9,CCCCCCn1c(-c2ccc(C(=O)O/N=C(\N)c3ccc4c(c3)OCO4)cc2)nc(-c2ccccc2)c1-c1ccccc1,43.5% (inactive)
10,CC(C)OC(=O)Nc1ccc(-c2nc(-c3cccc(OCCN4CCOCC4)c3)c(-c3ccnc(Br)c3)[nH]2)cc1,42.1% (inactive)
11,CCCCCCn1c(-c2ccc(C(=O)O/N=C(\N)c3ccc4ccccc4c3)cc2)nc(-c2ccccc2)c1-c1ccccc1,79.6% (inactive)
12,O=C(Nc1ccc(-c2nc(-c3cccc(OCCN4CCOCC4)c3)c(-c3ccnc(Br)c3)[nH]2)cc1)c1ccccc1,45% (inactive)
13,CCOC(=O)c1sc2ncc(-c3ccc(C)cc3)n2c1C,107% (inactive)
14,CC(C)C(=O)Nc1ccc(-c2nc(-c3cccc(OCCN4CCOCC4)c3)c(-c3ccnc(Br)c3)[nH]2)cc1,56.4% (inactive)
15,CCOC(=O)C1=C(N)Oc2c(sc3c(C)cccc23)C1c1ccc(Cl)cc1 (stereo unspecified),65.7% (inactive)
16,CCOC(=O)C1=C(N)Oc2c(sc3c(C)cccc23)C1c1ccc(OC)cc1 (stereo unspecified),49.6% (inactive)
17,CCC(=O)Nc1ccc(-c2nc(-c3cccc(OC)c3)c(-c3ccnc(Br)c3)[nH]2)cc1,77.4% (inactive)
18,Cc1cccc2c1S/C(=C/c1ccc([N+](=O)[O-])cc1)C2=O,124% (inactive)
19,CCOC(=O)C1=C(N)Oc2c(sc3c(CC)cccc23)C1c1ccc(F)cc1 (stereo unspecified),73.6% (inactive)

# System: SW-620 colon
# Assay: as above
# Settings: 10 µM unless noted
row,Structure (SMILES),growth
1,Cc1cccc2c3c(sc12)C(c1ccc(F)cc1)C(C#N)=C(N)O3 (stereo unspecified),21.3% (inactive)
2,CCc1cccc2c3c(sc12)C(c1ccc(Cl)cc1)C(C#N)=C(N)O3 (stereo unspecified),33.4% (inactive)
3,CCOC(=O)c1sc2ncc(-c3ccc(OC)cc3)n2c1C,94.1% (inactive)
4,Cc1c(C(=O)NCCCc2ccccc2)sc2ncc(-c3ccc(Br)cc3)n12,105% (inactive)
5,COc1ccc(NC2=C(Br)C(=O)C(C)=C(C)C2=O)cc1,98.9% (inactive)
6,O=S(=O)(Nc1ccc(-c2nc(-c3cccc(OCCN4CCOCC4)c3)c(-c3ccnc(Br)c3)[nH]2)cc1)c1ccccc1,43.5% (inactive)
7,Cc1ccc2c(n1)C(=O)C(Cl)=C(Nc1ccccc1C(C)C)C2=O,48.2% (inactive)
8,COc1cccc(-c2nc(-c3ccc(NC(=O)C(C)C)cc3)[nH]c2-c2ccnc(Br)c2)c1,42.2% (inactive)
9,COc1ccc(-c2cc(-c3ccc(Cl)cc3)c(C#N)c(=O)n2CCCCCC(=O)Nc2ccccc2N)cc1,42.4% (inactive)
10,CCOC(=O)Nc1ccc(-c2nc(-c3cccc(OC)c3)c(-c3ccnc(Br)c3)[nH]2)cc1,46.9% (inactive)
11,CCn1cnc2c1c(=O)[nH]c(=O)n2CC1CCC(CNS(=O)(=O)c2ccc(OC3CCOCC3)c(F)c2)CC1 (stereo unspecified),65.1% (inactive)
12,Cc1ccc(NC2=C(Cl)C(=O)c3nc(C)ccc3C2=O)cc1,-30.7% (active)
13,CCc1cccc2c3c(sc12)C(c1ccc(F)cc1)C(C#N)=C(N)O3 (stereo unspecified),30.3% (inactive)
14,CCc1cccc2c1S/C(=C/c1ccc(OC)cc1)C2=O,30% (inactive)
15,CCOC(=O)Nc1ccc(-c2nc(-c3cccc(OCCN4CCOCC4)c3)c(-c3ccnc(Br)c3)[nH]2)cc1,42.6% (inactive)
16,COc1cccc(-c2nc(-c3ccc(NC(=O)c4ccccc4)cc3)[nH]c2-c2ccnc(Br)c2)c1,30.8% (inactive)
17,O=C(CCN1C(=O)/C(=C/c2ccc(O)cc2)SC1=S)Nc1ccccc1,102% (inactive)
18,CC1=C(C)C(=O)C(Nc2cccc(C(=O)OC(C)(C)C)c2)=C(Br)C1=O,91.3% (inactive)
19,Cc1ccc(C(CC(=O)O)c2c(C)[nH][nH]c2=O)cc1 (stereo unspecified),108% (inactive)

row,Structure (SMILES),growth
1,CCCCn1c(-c2ccc(-c3nc(-c4ccc(Cl)cc4)no3)cc2)nc(-c2ccccc2)c1-c1ccccc1,88.8% (inactive)
2,CCCCCCn1c(-c2ccc(C(=O)O/N=C(\N)c3ccc(OC)cc3)cc2)nc(-c2ccccc2)c1-c1ccccc1,-1.32% (active)
3,Cc1cccc(NC2=C(Cl)C(=O)c3nc(C)ccc3C2=O)c1,-13.7% (active)
4,O=C(CCN1C(=O)/C(=C/c2ccc(O)cc2)SC1=S)Nc1ccc(Cl)cc1,101% (inactive)
5,COC(=O)Nc1ccc(-c2nc(-c3cccc(OC)c3)c(-c3ccnc(Br)c3)[nH]2)cc1,74.5% (inactive)
6,O=C1/C(=C/c2ccccc2[N+](=O)[O-])Oc2ccc(O)c(O)c21,28.5% (inactive)
7,Cc1cccc2c3c(sc12)C(c1ccc(Cl)cc1)C(C#N)=C(N)O3 (stereo unspecified),26.9% (inactive)
8,Cc1ccc(-c2cnc3sc(C(=O)NCCc4ccccc4)c(C)n23)cc1,91.9% (inactive)
9,CCCCCCn1c(-c2ccc(C(=O)O/N=C(\N)c3ccc4c(c3)OCO4)cc2)nc(-c2ccccc2)c1-c1ccccc1,37.8% (inactive)
10,CC(C)OC(=O)Nc1ccc(-c2nc(-c3cccc(OCCN4CCOCC4)c3)c(-c3ccnc(Br)c3)[nH]2)cc1,19.9% (inactive)
11,CCCCCCn1c(-c2ccc(C(=O)O/N=C(\N)c3ccc4ccccc4c3)cc2)nc(-c2ccccc2)c1-c1ccccc1,71.8% (inactive)
12,O=C(Nc1ccc(-c2nc(-c3cccc(OCCN4CCOCC4)c3)c(-c3ccnc(Br)c3)[nH]2)cc1)c1ccccc1,2.49% (active)
13,CCOC(=O)c1sc2ncc(-c3ccc(C)cc3)n2c1C,93.4% (inactive)
14,CC(C)C(=O)Nc1ccc(-c2nc(-c3cccc(OCCN4CCOCC4)c3)c(-c3ccnc(Br)c3)[nH]2)cc1,50.4% (inactive)
15,CCOC(=O)C1=C(N)Oc2c(sc3c(C)cccc23)C1c1ccc(Cl)cc1 (stereo unspecified),23.7% (inactive)
16,CCOC(=O)C1=C(N)Oc2c(sc3c(C)cccc23)C1c1ccc(OC)cc1 (stereo unspecified),20.3% (inactive)
17,CCC(=O)Nc1ccc(-c2nc(-c3cccc(OC)c3)c(-c3ccnc(Br)c3)[nH]2)cc1,80.4% (inactive)
18,Cc1cccc2c1S/C(=C/c1ccc([N+](=O)[O-])cc1)C2=O,30.2% (inactive)
19,CCOC(=O)C1=C(N)Oc2c(sc3c(CC)cccc23)C1c1ccc(F)cc1 (stereo unspecified),22.3% (inactive)
